This is an account of results in PubChem BioAssay (EPA / NIEHS).

Read-out in test [1]: Tumor necrosis factor receptor superfamily member 6 (Homo sapiens) (UniProt P25445)
Description: LTEA_HepaRG_FAS: Life Technologies and Expression Analysis (LTEA) Assay for Fas cell surface death receptor (FAS) using HepaRG (AID 2283447). The note with it: mRNA level, 48 h; actives raise or lower the signal. The method in brief: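 Differentiated HepaRG cells in serum-free induction medium were exposed 48 h to 8 half-log concentrations up to 100 uM in 0.5% DMSO, in duplicate. FAS mRNA was measured by qRT-PCR normalised to ACTB, GAPDH and POLR2A; bidirectional fit versus DMSO.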

Read-out in test [2]: Fatty acid synthase (Homo sapiens) (UniProt P49327)
The test is described as follows: LTEA_HepaRG_FASN: Life Technologies and Expression Analysis (LTEA) Assay for Fatty Acid Synthase (FASN) using HepaRG (AID 2283448).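 For AC50: differentiated human HepaRG liver cells in serum-free induction medium.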 Conditions: mRNA level, 48 h; actives raise or lower the signal. The method in brief: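 HepaRG, 48 h exposure, 8-pt half-log series top 100 uM, 0.5% DMSO vehicle, duplicates. Readout: FASN transcript by Fluidigm qRT-PCR; housekeeping-normalized; bidirectional curve fit vs DMSO baseline.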

Read-out in test [3]: Cyclin D2 (CCND2), CCND2 (gene 894)
The test is described as follows: LTEA_HepaRG_CCND2: Life Technologies and Expression Analysis (LTEA) Assay for Cyclin D2 (CCND2) using HepaRG (AID 2283449).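 Note: CCND2 transcript measured by TaqMan qRT-PCR and normalised to three housekeeping genes.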 Conditions: mRNA level, 48 h; actives raise or lower the signal. The gist of the method: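 HepaRG, 48 h dosing, 8-pt half-log curve from 100 uM, 0.5% DMSO; duplicate wells. Readout: CCND2 transcript by microfluidic qRT-PCR, housekeeping-normalised; bidirectional fit vs DMSO baseline.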

Read-out in test [4]: Cyclin Dependent Kinase Inhibitor 1A (CDKN1A), CDKN1A (gene 1026)
Description: LTEA_HepaRG_CDKN1A: Life Technologies and Expression Analysis (LTEA) Assay for Cyclin Dependent Kinase Inhibitor 1A (CDKN1A) using HepaRG (AID 2283450). The note with it: mRNA level, 48 h; actives raise or lower the signal. The method in brief: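 Read-out is CDKN1A mRNA by TaqMan qRT-PCR, normalized to three housekeeping genes and fitted in both directions against the DMSO baseline. Human HepaRG cells were treated 48 h with test chemicals up to 100 uM in half-log steps, 0.5% DMSO.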

Read-out in test [5]: Cyclin D1 (CCND1), CCND1 (gene 595)
The test is described as follows: LTEA_HepaRG_CCND1: Life Technologies and Expression Analysis (LTEA) Assay for Cyclin D1 (CCND1) using HepaRG (AID 2283451). Conditions: mRNA level, 48 h; actives raise or lower the signal. The method in brief: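 HepaRG plated 48 h, medium switched to serum-free induction medium, chemicals added in duplicate (top 100 uM, half-log steps, 0.5% DMSO) for 48 h, cells lysed, RNA measured by TaqMan qRT-PCR.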

Read-out in test [6]: catalase (CAT), CAT (gene 847)
Description: LTEA_HepaRG_CAT: Life Technologies and Expression Analysis (LTEA) Assay for catalase (CAT) using HepaRG (AID 2283452). Conditions: mRNA level, 48 h; actives raise or lower the signal. The gist of the method:
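HepaRG cells in serum-free induction medium, 0.5% DMSO vehicle, exposed 48 h in duplicate over 8 half-log concentrations from 100 uM. CAT mRNA measured by qRT-PCR, normalized to ACTB, GAPDH, POLR2A; bidirectional fit versus DMSO.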

Read-out in test [7]: flavin-containing dimethylaniline monooxygenases 3 (FMO3), FMO3 (gene 2328)
The test is described as follows: LTEA_HepaRG_FMO3: Life Technologies and Expression Analysis (LTEA) Assay for flavin-containing dimethylaniline monooxygenases 3 (FMO3) using HepaRG (AID 2283453).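 Note: differentiated human HepaRG liver cells in serum-free induction medium.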 Conditions: mRNA level, 48 h; actives raise or lower the signal. The gist of the method:
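Eight-point concentration-response in serum-free HepaRG cultures (top 100 uM, 0.5% DMSO, 48 h). Read-out: FMO3 mRNA level normalized to three endogenous control genes, fitted bidirectionally versus vehicle.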

Read-out in test [8]: Cytochrome P450 (CYP1A1), CYP1A1 (gene 1543)
Description: LTEA_HepaRG_CYP1A1: Life Technologies and Expression Analysis (LTEA) Assay for Cytochrome P450 (CYP1A1) using HepaRG (AID 2283454). Conditions: mRNA level, 48 h; actives raise or lower the signal. The gist of the method:
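HepaRG, 48 h post-plating switched to serum-free induction medium; 8-pt conc-response (top 100 uM, half-log, 0.5% DMSO), duplicates, 48 h. Lysis in RLT, TaqMan qRT-PCR for CYP1A1; gain or loss vs DMSO.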

Read-out in test [9]: CFLAR gene, CFLAR (gene 8837)
The test is described as follows: LTEA_HepaRG_CFLAR: Life Technologies and Expression Analysis (LTEA) Assay for CFLAR gene using HepaRG (AID 2283455). The note with it: mRNA level, 48 h; actives raise or lower the signal. The gist of the method: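 qRT-PCR read-out (Fluidigm/TaqMan) of CFLAR mRNA, normalized to three housekeeping genes, in differentiated human HepaRG cells after 48 h chemical exposure; 8-point half-log series from 100 uM in 0.5% DMSO; bidirectional curve fitting versus DMSO.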

Read-out in test [10]: Forkhead box O1 (FOXO1), FOXO1 (gene 2308)
Description: LTEA_HepaRG_FOXO1: Life Technologies and Expression Analysis (LTEA) Assay for Forkhead box O1 (FOXO1) using HepaRG (AID 2283456). Conditions: mRNA level, 48 h; actives raise or lower the signal. The gist of the method:
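HepaRG, 48 h exposure, 8-pt half-log series from 100 uM in 0.5% DMSO, duplicates; Fluidigm qRT-PCR mRNA, housekeeping-normalised; bidirectional fit vs DMSO baseline.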

Read-out in test [11]: growth arrest and DNA damage 45 (GADD45A), GADD45A (gene 1647)
Description: LTEA_HepaRG_GADD45A: Life Technologies and Expression Analysis (LTEA) Assay for growth arrest and DNA damage 45 (GADD45A) using HepaRG (AID 2283458). Conditions: mRNA level, 48 h; actives raise or lower the signal. The gist of the method: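 HepaRG, 48 h exposure, 8 conc. (top 100 uM, half-log steps), 0.5% DMSO vehicle, duplicates. Read-out: qRT-PCR mRNA level, housekeeping-normalized (ACTB/GAPDH/POLR2A). Curves fit bidirectionally vs DMSO baseline.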

Read-out in test [12]: Forkhead box O3 (FOXO3), FOXO3 (gene 2309)
The test is described as follows: LTEA_HepaRG_FOXO3: Life Technologies and Expression Analysis (LTEA) Assay for Forkhead box O3 (FOXO3) using HepaRG (AID 2283459). The note with it: mRNA level, 48 h; actives raise or lower the signal. The method in brief:
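qRT-PCR readout of FOXO3 transcript, normalized to three housekeeping genes (ACTB, GAPDH, POLR2A); gain or loss fitted against 0.5% DMSO vehicle. HepaRG cells, 48 h chemical exposure, 8-point half-log series, top 100 uM.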

Read-out in test [13]: ABC Transporter (ABCB1), ABCB1 (gene 5243)
Description: LTEA_HepaRG_ABCB1: Life Technologies and Expression Analysis (LTEA) Assay for ABC Transporter (ABCB1) using HepaRG (AID 2283460). Conditions: mRNA level, 48 h; actives raise or lower the signal. The method in brief: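 HepaRG, 48 h exposure, 8-pt half-log series from 100 uM, 0.5% DMSO vehicle, duplicates. Readout: ABCB1 transcript by Fluidigm TaqMan qRT-PCR, housekeeping-normalized; bidirectional curve fit vs DMSO baseline.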

Read-out in test [14]: growth arrest and DNA damage 45 (GADD45B), GADD45B (gene 4616)
The test is described as follows: LTEA_HepaRG_GADD45B: Life Technologies and Expression Analysis (LTEA) Assay for growth arrest and DNA damage 45 (GADD45B) using HepaRG (AID 2283461). Conditions: mRNA level, 48 h; actives raise or lower the signal. The method in brief: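 HepaRG, ~100,000 cells/well, 48 h plating; serum-free induction medium; cpd 100 uM top, half-log x8, 0.5% DMSO, duplicate, 48 h; lysis in RLT, RNA isolation, qRT-PCR; norm ACTB/GAPDH/POLR2A; bidirectional fit vs DMSO.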

Read-out in test [15]: ABC Transporter (ABCC3), ABCC3 (gene 8714)
Description: LTEA_HepaRG_ABCC3: Life Technologies and Expression Analysis (LTEA) Assay for ABC Transporter (ABCC3) using HepaRG (AID 2283462). Conditions: mRNA level, 48 h; actives raise or lower the signal. The gist of the method: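 Human HepaRG, 48 h dosing, 8-pt half-log series from 100 uM, 0.5% DMSO vehicle, duplicates. ABCC3 mRNA by TaqMan qRT-PCR, housekeeping-normalized; bidirectional curve fit vs DMSO.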

Read-out in test [16]: ABC Transporter (ABCB11), ABCB11 (gene 8647)
Description: LTEA_HepaRG_ABCB11: Life Technologies and Expression Analysis (LTEA) Assay for ABC Transporter (ABCB11) using HepaRG (AID 2283463). Conditions: mRNA level, 48 h; actives raise or lower the signal. The gist of the method:
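HepaRG, 48 h exposure, 8-pt half-log CRC top 100 uM, 0.5% DMSO vehicle, duplicates. Readout: TaqMan qRT-PCR of ABCB11 mRNA, housekeeping-normalized (ACTB/GAPDH/POLR2A). Bidirectional fit vs DMSO baseline.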

Read-out in test [17]: ABC Transporter (ABCC2), ABCC2 (gene 1244)
The test is described as follows: LTEA_HepaRG_ABCC2: Life Technologies and Expression Analysis (LTEA) Assay for ABC Transporter (ABCC2) using HepaRG (AID 2283464). Conditions: mRNA level, 48 h; actives raise or lower the signal. The gist of the method:
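HepaRG, 48 h post-plating; serum-free induction medium; cpd 8-pt, 100 uM top, half-log, 0.5% DMSO, duplicate, 48 h. Readout: ABCC2 mRNA by qRT-PCR, norm. ACTB/GAPDH/POLR2A. Bidirectional fit vs DMSO baseline.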

Read-out in test [18]: Broad substrate specificity ATP-binding cassette transporter ABCG2 (Homo sapiens) (UniProt Q9UNQ0)
The test is described as follows: LTEA_HepaRG_ABCG2: Life Technologies and Expression Analysis (LTEA) Assay for ABC Transporter (ABCG2) using HepaRG (AID 2283465). The note with it: mRNA level, 48 h; actives raise or lower the signal. The gist of the method: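 HepaRG, 48 h exposure, 8-pt half-log series from 100 uM, 0.5% DMSO vehicle, duplicates. Readout: ABCG2 transcript by qRT-PCR (Fluidigm array), housekeeping-normalized; bidirectional curve fit relative to DMSO baseline.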

Test [19] in a line: CEETOX_H295R_PROG: CeeTox H295R High-throughput Steroidogenesis Assay for Progesterone (PROG) (AID 2283442).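 For AC50: human H295R adrenal cells primed with 10 µM forskolin before dosing; progesterone secreted into medium by H295R cells measured by HPLC-MS/MS.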 Conditions: actives raise or lower the signal. The method in brief: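 Steps: seed H295R cells and let them adhere overnight; prime 48 h with 10 uM forskolin; dose with compound in DMSO at 0.1% final for 48 h; extract medium steroids with MTBE; measure progesterone by LC-MS/MS. MTT viability was run in the same wells.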

Test [20] is described as follows: CEETOX_H295R_TESTO: CeeTox H295R High-throughput Steroidogenesis Assay for Testosterone (TESTO) (AID 2283457). The note with it: actives raise or lower the signal. The method in brief:
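H295R, passage ≤10, 48 h dosing; media extracted with MTBE → HPLC-MS/MS for testosterone; 7-pt standard curve sets LLOQ/ULOQ; bidirectional fit vs DMSO; MTT viability same wells.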

Active and inactive are the calls of the source. Rule for the calls: active = hit-call score of the fitted dose curve at least 0.9, where 1 is the maximum; inactive = score below 0.9.

Fatty acid synthase (Homo sapiens), sequence (P49327 whole entry, looked up): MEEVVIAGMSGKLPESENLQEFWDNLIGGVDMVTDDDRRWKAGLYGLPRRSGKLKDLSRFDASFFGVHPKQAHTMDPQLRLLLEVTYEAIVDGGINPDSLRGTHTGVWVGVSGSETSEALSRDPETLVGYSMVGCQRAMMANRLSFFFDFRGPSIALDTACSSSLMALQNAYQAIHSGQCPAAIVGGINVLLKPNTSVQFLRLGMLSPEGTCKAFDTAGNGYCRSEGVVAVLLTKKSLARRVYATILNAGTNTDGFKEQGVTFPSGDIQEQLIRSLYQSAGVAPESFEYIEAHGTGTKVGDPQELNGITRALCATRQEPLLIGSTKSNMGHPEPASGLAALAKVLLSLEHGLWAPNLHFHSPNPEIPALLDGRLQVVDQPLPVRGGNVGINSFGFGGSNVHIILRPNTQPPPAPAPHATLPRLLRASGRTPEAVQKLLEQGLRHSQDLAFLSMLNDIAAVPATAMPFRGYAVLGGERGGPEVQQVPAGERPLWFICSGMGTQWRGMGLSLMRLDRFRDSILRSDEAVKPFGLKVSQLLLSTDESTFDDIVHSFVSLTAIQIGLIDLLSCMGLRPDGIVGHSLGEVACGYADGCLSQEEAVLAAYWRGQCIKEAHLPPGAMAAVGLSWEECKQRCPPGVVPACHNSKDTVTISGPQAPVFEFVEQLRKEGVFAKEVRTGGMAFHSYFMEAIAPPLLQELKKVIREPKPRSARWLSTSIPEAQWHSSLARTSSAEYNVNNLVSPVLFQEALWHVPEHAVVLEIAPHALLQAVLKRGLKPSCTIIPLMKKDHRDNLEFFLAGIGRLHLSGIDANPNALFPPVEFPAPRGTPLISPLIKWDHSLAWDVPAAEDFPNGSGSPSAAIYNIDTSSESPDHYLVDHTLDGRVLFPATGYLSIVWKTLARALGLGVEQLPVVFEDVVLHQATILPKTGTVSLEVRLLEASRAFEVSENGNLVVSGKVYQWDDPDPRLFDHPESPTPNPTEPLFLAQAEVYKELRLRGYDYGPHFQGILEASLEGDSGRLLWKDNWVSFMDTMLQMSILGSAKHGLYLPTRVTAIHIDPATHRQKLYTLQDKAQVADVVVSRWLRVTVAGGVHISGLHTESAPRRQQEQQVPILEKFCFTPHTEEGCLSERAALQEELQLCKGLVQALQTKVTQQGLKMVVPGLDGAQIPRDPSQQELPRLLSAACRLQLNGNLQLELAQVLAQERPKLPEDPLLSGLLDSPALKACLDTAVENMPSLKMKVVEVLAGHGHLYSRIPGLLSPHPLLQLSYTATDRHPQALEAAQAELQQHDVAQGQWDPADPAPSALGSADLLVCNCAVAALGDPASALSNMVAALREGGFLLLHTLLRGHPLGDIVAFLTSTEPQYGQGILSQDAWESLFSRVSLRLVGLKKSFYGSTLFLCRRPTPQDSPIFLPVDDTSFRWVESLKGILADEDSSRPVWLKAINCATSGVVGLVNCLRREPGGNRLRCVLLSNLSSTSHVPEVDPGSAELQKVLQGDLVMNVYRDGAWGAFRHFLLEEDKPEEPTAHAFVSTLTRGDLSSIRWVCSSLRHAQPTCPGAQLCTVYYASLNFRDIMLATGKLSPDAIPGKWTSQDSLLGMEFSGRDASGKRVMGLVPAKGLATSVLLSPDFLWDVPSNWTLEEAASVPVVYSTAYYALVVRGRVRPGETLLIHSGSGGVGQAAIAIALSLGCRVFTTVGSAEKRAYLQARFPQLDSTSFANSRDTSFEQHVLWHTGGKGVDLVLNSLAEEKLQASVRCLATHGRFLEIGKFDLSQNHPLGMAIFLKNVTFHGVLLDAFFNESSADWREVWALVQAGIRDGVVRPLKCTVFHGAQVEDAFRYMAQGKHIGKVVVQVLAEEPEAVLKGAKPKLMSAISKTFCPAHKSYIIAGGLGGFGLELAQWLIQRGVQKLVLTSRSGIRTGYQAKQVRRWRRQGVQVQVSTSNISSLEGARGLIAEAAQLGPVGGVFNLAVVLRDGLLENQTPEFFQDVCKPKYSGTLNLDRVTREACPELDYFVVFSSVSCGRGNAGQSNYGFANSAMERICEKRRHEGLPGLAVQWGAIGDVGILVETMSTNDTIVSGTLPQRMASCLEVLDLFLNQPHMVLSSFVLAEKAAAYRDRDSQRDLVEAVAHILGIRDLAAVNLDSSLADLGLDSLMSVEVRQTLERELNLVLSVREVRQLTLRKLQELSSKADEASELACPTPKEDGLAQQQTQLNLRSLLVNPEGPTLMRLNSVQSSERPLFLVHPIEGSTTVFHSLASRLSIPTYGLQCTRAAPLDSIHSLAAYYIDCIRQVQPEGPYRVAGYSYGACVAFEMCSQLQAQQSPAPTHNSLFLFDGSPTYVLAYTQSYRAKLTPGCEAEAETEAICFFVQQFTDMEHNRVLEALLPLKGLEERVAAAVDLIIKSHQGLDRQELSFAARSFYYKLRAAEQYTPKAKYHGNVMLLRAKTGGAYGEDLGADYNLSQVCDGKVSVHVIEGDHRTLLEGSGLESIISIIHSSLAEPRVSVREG
Broad substrate specificity ATP-binding cassette transporter ABCG2 (Homo sapiens), sequence (Q9UNQ0 whole entry, looked up): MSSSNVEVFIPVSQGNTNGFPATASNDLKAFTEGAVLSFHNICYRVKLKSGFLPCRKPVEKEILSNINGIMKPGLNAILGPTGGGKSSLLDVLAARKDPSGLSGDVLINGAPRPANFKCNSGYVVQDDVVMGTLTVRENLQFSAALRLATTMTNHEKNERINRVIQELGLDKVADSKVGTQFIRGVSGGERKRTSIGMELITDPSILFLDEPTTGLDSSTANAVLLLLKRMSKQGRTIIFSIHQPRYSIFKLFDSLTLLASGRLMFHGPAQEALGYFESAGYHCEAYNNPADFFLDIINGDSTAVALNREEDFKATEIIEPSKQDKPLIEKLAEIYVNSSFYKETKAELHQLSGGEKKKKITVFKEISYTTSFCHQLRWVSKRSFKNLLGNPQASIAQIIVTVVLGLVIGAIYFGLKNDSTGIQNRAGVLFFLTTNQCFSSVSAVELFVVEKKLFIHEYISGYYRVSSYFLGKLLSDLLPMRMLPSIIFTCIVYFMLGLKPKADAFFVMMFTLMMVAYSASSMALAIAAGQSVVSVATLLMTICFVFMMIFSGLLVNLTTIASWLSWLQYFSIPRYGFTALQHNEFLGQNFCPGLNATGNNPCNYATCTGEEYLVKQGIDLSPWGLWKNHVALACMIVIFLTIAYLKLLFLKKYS

A word on the AC50: it is the concentration giving half of the maximal activity seen. `COC(=O)N(C(=O)N1CO[C@@]2(C(=O)OC)Cc3cc(Cl)ccc3C2=N1)c1ccc(OC(F)(F)F)cc1`: the compound was called inactive in test [1], in test [3], in test [4], in test [5], in test [10] and in test [11]. Also, the outcome in test [12], in test [13], in test [15], in test [17] and in test [18] was inactive. Also, the AC50 in [2] is 18.8 µM (active); in test [6] it was 40 µM (active); in test [7], 40 µM (active); in [8], 5.08 µM (active); in [9], 29.8 µM (active); in test [14] it was 8.78 µM (active). For the same compound, the AC50 in test [16] was 40 µM (active).

With `CCSC(=O)N1CCCCCC1`, the compound was called inactive in test [19], in test [1], in [2], in [4], in test [5] and in test [6]. Besides, the compound was called inactive in test [8], in [9], in [11], in test [12], in [14] and in [15]. The call in test [16], in test [17] and in [18] was inactive.

As for `CC(C)N1C(=O)N(c2ccccc2)CSC1=NC(C)(C)C`, the result in [1], in test [2], in [3], in test [5], in [8] and in test [9] was inactive. Also, the compound was called inactive in test [10], in test [12], in [15] and in test [17]. The half-maximal activity concentration (AC50) in test [4] is 85.2 µM (active); in test [6], 75.4 µM (active); in test [7] it was 91.2 µM (active); in test [11], 81.2 µM (active); in test [13], 17.7 µM (active); in test [16], 94.4 µM (active). Moreover, in [18], the AC50 is 50 µM (active).

With `CC(C)Oc1cccc(NC(=O)c2ccccc2C(F)(F)F)c1`, the AC50 in [19] is 8.93 µM (active); in test [2] it was 65.2 µM (active); in [3], 0.0398 µM (active); in [8] it was 81.6 µM (active). Also, the compound was classed as inactive in test [1], in test [4], in test [5], in [6], in test [11] and in [12]. Also, the outcome in test [14], in [15], in [16], in test [17] and in test [18] was inactive.

Take `COCc1cnc(C2=NC(C)(C(C)C)C(=O)N2)c(C(=O)O)c1` (centres undefined): the call in test [19], in [1], in [2], in test [3], in test [4] and in test [5] was inactive. Moreover, the outcome in test [6], in test [20], in [11], in [12], in [15] and in test [16] was inactive. Moreover, the compound was called inactive in test [18]. Also, the AC50 in test [8] is 65.5 µM (active).
